According to PubChem BioAssay AID1851 (National Center for Advancing Translational Sciences (NCATS), 2009):
“And” between values parts separate entries of the source, which are not always exact repeats. Identical values can stand only once. The whole screen tested about 16,000 compounds, of which about 5,700 (36%) were called active. Another 24% or so got no clear call; they are omitted. The call rests on the fitted dose curve; in most records, active means well fitted curve in the direction sought with a large enough effect; inconclusive means small, poorly fitted or top-dose-only effect, or effect the other way; inactive means no such curve, though single readings can be large or run the other way. The list shows a part of the results. A structure can be active in one record and inactive in another.
On the % scale 0 is the no-effect control and ±100 the full control effect.

These compounds were tested against Cytochrome P450 1A2 (Homo sapiens) (UniProt P05177) (assay: Cytochrome panel assay with activity outcomes). Conditions: recombinant CYP, pro-luciferin dealkylation, luminescence, p450-cyp1a2; series mostly up to 57.1 µM; activity, negative = inhibition: at the top concentration.
Sequence of Cytochrome P450 1A2 (Homo sapiens) (P05177 whole entry, looked up): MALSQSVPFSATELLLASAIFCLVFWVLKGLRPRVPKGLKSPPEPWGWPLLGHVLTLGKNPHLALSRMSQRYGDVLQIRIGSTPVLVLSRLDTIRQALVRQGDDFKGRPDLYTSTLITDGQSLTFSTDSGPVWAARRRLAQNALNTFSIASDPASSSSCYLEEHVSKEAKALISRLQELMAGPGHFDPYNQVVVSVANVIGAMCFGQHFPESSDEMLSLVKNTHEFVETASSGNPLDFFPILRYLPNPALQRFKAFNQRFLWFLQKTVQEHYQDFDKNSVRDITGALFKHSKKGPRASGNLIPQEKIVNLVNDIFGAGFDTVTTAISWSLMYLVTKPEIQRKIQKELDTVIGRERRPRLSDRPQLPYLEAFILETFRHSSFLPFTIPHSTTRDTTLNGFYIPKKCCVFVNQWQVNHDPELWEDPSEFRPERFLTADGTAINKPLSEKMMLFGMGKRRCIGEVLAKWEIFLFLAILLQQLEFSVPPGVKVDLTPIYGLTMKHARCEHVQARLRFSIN
In the case of Cc1cc(C)cc(Oc2nn[nH]n2)c1, the “activity, negative = inhibition” value is reported as -0.21% (inactive).
NCCCCNCCCN was tested, and the AC50 was “inactive and 31.6 µM (active)”.
With COc1ccc2[nH]cc(CCNc3ccnc(-c4cccnc4)n3)c2c1 the AC50 was 0.251 µM (active).
In the case of COC(=O)[C@@]1(Cc2ccccc2)[C@H]2c3cc(C(=O)N4CCCC4)n(Cc4ccc(OC)c(OC)c4)c3C[C@H]2CN1C(=O)c1ccccc1, the “activity, negative = inhibition” value is reported as -22.9% (inactive).
With CC1(C)CC(=O)c2c(Cc3ccccc3)n[nH]c2C1 the “activity, negative = inhibition” value was -21.9% (inactive).
With COc1ccccc1OCCOc1ccc(/C=C2/C(=N)N3OC(C)=CC3=NC2=O)cc1OC the “activity, negative = inhibition” value was -4.69% (inactive).
In the case of CN(C)C(=O)c1ccc(-c2nccc(NCc3cccnc3)n2)cc1, the AC50 is reported as 15.8 µM (active).
NC(=NCCC[C@H](N)C(=O)O)NO was tested, and the “activity, negative = inhibition” value was -1.24% (inactive).
CC(C)CC(=O)Nc1sc2c(c1C#N)CC(C)(C)NC2(C)C was tested, and the “activity, negative = inhibition” value was -26.2% (inactive).
In the case of O=C(CCC(=O)Nc1ccccc1)NNC(=O)c1cccs1, the “activity, negative = inhibition” value is reported as -23.3% (inactive).
CC(C)NC[C@H](O)c1ccc2ccccc2c1 was tested, and the AC50 was 12.6 µM (active).
With CCOC(=O)C(C)n1cnc2c(oc3ccccc32)c1=O (stereo not given) the AC50 was 5.62 µM (active).
In the case of CCNCCCNCCCNCCCNCC, the “activity, negative = inhibition” value is reported as -9.81% (inactive).
For CCCC12CN3CC(CCC)(CN(C1)C3C(O)C(O)C(O)CO)C2=O (stereo not given), the AC50 was “inactive”.
With O=C(N/N=C/c1cccnc1)c1ccc([N+](=O)[O-])cc1 the AC50 was 5.01 µM (active).
In the case of CCOC(=O)c1sc(NC(=O)CSc2n[nH]c(-c3ccc(Cl)cc3Cl)n2)c(C#N)c1C, the AC50 is reported as 14.1 µM (active).
Clc1ccc(C(c2nnnn2C2CCCC2)N2CCN(Cc3ccncc3)CC2)cc1 (stereo not given) was tested, and the AC50 was 10 µM (active).
In the case of Nc1ccc2[nH]cc(CCC(=O)O)c2c1, the activity, negative = inhibition is reported as -8.18% [at 11.4 µM] (inactive).
COc1cccc([C@H]2Oc3ccc(OC)cc3/C(=N\O[C@@H](C)c3cn([C@H](CO)Cc4ccccc4)nn3)[C@@H]2O)c1 was tested, and the activity, negative = inhibition was -7.2% [at 11.4 µM] (inactive) and -11.9% [at 11.4 µM] (inactive).
Cc1cc(C)n(-c2nc3c(c(=O)[nH]c(=O)n3C)n2CC(C)C)n1 was tested, and the “activity, negative = inhibition” value was -18.7% (inactive).
In the case of Cn1cccc1/C=N/NC(=O)c1sc2ccccc2c1Cl, the AC50 is reported as 0.891 µM (active).
In the case of O=C(Nc1cccc(-c2nc3ccccc3s2)c1)c1ccc2c(c1)OCO2, the AC50 is reported as 2 µM (active).
For CCn1nnnc1SCC(=O)NC1CCCC1, the “activity, negative = inhibition” value was -18% (inactive).
For Cc1ccccc1-c1ccc2ncnc(NCc3cccs3)c2c1, the AC50 was 2.51 µM (active).
With CCOc1c2ccc(C(=O)NC3CCCc4ccccc43)cc2nn1C (stereo not given) the AC50 was 10 µM (active).
For CCN1C(=O)[C@@H]2[C@H]3C(=CC[C@@H]2C1=O)C1(OCCCO1)[C@H]1O[C@@H]1[C@H]3O, the activity, negative = inhibition was -2.44% [at 11.4 µM] (inactive).
COC(=O)[C@@]1(Cc2ccc(F)cc2)[C@H]2c3cc(C(=O)N(C)C)n(Cc4ccc(C)o4)c3C[C@H]2CN1C(=O)c1ccccc1 was tested, and the “activity, negative = inhibition” value was -12.5% (inactive).
With COc1ccc(OCc2nnc(SCC(=O)O)n2N)cc1 the “activity, negative = inhibition” value was -20.8% (inactive).
In the case of NC(=O)c1ncn([C@@H]2O[C@@H](CO)[C@@H](O)[C@H]2O)c1O, the “activity, negative = inhibition” value is reported as -1.3% (inactive).
CCN(Cc1ccncc1)C(=O)[C@@H](CO)c1ccccc1 was tested, and the AC50 was 15.8 µM (active).
For Nc1ccc(C(=O)N/N=C/c2ccccc2)cc1, the AC50 was 25.1 µM (active).
In the case of COc1cc2nc(N3CCN(C(=O)OCc4ccccc4)[C@H](C(=O)NC(C)(C)C)C3)nc(N)c2cc1OC, the “activity, negative = inhibition” value is reported as -14.2% (inactive).
CN(C)Cc1ccccc1-c1nccc(Nc2ccc(F)cc2)n1 was tested, and the AC50 was 3.16 µM (active).
With O=C(Nc1cccc([N+](=O)[O-])c1)c1ccc(CSc2ccccc2)cc1 the “activity, negative = inhibition” value was -21.6% (inactive).
With N#Cc1c(-c2ccccc2)no[n+]1[O-] the AC50 was 0.398 µM (active).
With Nc1ncnc2c([C@@H]3O[C@@H](CO)[C@H](O)[C@@H]3O)nsc12 the activity, negative = inhibition was -16.8% [at 2.29 µM] (inactive).
O=C(Nc1cccc(-c2cnc3ccccc3n2)c1)c1ccc(Cl)cc1 was tested, and the AC50 was 1.12 µM (active).
In the case of CCN1C/C(=C\c2cccc(C)c2)c2nc3ccccc3c(C(=O)O)c2C1, the “activity, negative = inhibition” value is reported as 5.47% (inactive).
With CCOC(=O)CN(c1ccccn1)S(=O)(=O)c1ccccc1 the AC50 was 14.1 µM (active).
In the case of O=C1CC(N2CCN(CCc3ccccn3)CC2)C(=O)N1c1ccc(Cl)cc1 (stereo not given), the “activity, negative = inhibition” value is reported as -11.7% (inactive).
COc1ccc2[nH]cc(CCNc3ccnc(-c4cccc(NS(C)(=O)=O)c4)n3)c2c1 was tested, and the AC50 was 1.58 µM (active).
For C=CCn1c(=O)c2c(nc(-c3ccc(S(=O)(=O)O)cc3)n2C)n(C)c1=O, the “activity, negative = inhibition” value was -15% (inactive).
In the case of c1ccc(-c2nc3ccccn3c2NCc2ccc3c(c2)OCO3)cc1, the AC50 is reported as 1.78 µM (active).
In the case of O=S(=O)(O)c1nc2ccccc2n1Cc1ccccc1, the “activity, negative = inhibition” value is reported as -14.6% (inactive).
With Cc1cc(C)nc(Nc2ncc(O)n2-c2ccccc2)n1 the AC50 was 2.82 µM (active).
With CCOC(=O)c1[nH]c2cc(OC)c(OC)cc2c1NC(=O)c1nonc1C the AC50 was 1 µM (active).
COc1cccc(-c2cc3nc(-c4ccccc4)cc(N4CCC5(CC4)OCCO5)n3n2)c1 was tested, and the AC50 was 0.251 µM (active).
CCOc1cc(/C=C2/SC(=O)N(CC(=O)N3CCc4ccccc4C3)C2=O)ccc1OCC(=O)O was tested, and the “activity, negative = inhibition” value was 6.34% (inactive).
In the case of Cc1ccc(C(=O)N/N=C/c2ccc(S(=O)(=O)O)o2)c(Cl)c1, the “activity, negative = inhibition” value is reported as 2.08% (inactive).
For COc1ccc(OC)c(NC(=O)c2c3c(nc4ccccc24)CCC3)c1, the AC50 was 12.6 µM (active).
